Test results reported in PubChem BioAssay AID1903 (Southern Research Specialized Biocontainment Screening …, 2009).
The campaign covered roughly 310,000 compounds. About 1,200 (0.39%) were called active. The rule behind the calls is not given here. Not all results are given here. Results with a measured potency or affinity are listed apart.

The compounds below were run against Large T antigen (Simian virus 40) (UniProt P03070) (assay: SV40 large T antigen inhibitors, biochemical (AID 1903)). Conditions: SV40 large T antigen ATPase/helicase inhibition assay; at 20 µM; stronger effect = higher value.
Sequence of Large T antigen (Simian virus 40) (P03070 whole entry, looked up): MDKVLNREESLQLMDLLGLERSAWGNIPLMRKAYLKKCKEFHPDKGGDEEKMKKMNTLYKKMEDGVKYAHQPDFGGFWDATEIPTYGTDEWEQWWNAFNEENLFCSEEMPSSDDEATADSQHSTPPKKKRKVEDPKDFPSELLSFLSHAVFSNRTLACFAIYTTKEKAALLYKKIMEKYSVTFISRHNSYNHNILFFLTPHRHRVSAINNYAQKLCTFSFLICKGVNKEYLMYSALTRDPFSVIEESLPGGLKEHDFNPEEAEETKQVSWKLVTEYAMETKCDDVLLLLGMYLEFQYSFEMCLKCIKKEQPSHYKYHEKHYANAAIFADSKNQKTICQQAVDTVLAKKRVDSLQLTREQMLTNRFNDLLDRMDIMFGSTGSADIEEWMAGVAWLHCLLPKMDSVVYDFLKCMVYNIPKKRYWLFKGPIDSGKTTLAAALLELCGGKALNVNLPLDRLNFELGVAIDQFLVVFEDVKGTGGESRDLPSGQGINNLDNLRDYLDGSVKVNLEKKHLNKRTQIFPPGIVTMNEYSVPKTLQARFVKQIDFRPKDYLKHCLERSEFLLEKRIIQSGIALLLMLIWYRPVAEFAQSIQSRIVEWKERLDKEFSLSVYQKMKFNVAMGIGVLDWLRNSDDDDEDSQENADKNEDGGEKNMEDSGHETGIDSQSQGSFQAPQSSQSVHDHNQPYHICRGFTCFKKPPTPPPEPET

inhibition, inactive:
C#CCOCCOCCOCCNc1nc(N2CCN(C(=O)CCCCCCCCCCNC(=O)[C@@H](CCC(=O)O)n3cc(CCCCCN)nn3)CC2)nc(N2CCN(C(=O)CCCCCCCCCCNC(=O)[C@H](CO)n3cc(CCCCCN)nn3)CC2)n1 31.5%
CCOC(=O)C1=C(C)N(C)C(=S)N(C)C1c1ccc(OC)cc1 (stereo not given) -2.82%
CCOc1cc2sc(N3CCC(C(=O)NCCCN4CCCC4=O)CC3)nc2cc1Br 12.1%
Cc1ccc(C(=O)NCCc2n[nH]c(=S)n2C)cc1 10.6%
CCC(=O)N1c2ccccc2[C@@H](N(C(C)=O)c2ccccc2)C[C@H]1C 4.31%
O=C(c1ccccc1)N1CCN(C2CC3CCC2C3)CC1 (stereo not given) 6.45%
O=C1/C(=C/c2ccc(F)cc2)SC(=S)N1CC(=O)N1CCCCC1c1cccnc1 (stereo not given) 18.2%
CCOC(=O)c1c(C)n(C)c2c(C)cc(O)c(OC(C)=O)c12 1.3%
COC(=O)c1ccc(N)c(CS(=O)(=O)c2ccc(Cl)cc2)c1 -0.68%
OCC1(Cc2ccccc2)CCCN(Cc2ccc3c(c2)OCCO3)C1 (stereo not given) 10.8%
CC(C)n1cnc2cc(NCc3nc4ccccc4n3C)ccc21 20.2%
O=C(CSc1nc2ccccc2o1)N/N=C/c1ccc(C(=O)O)cc1 16.5%
O=C(Cc1nnc(NC(=O)c2ccccc2)s1)N/N=C/c1ccc(O)cc1 17.1%
O=C(CSc1nc2ccccc2o1)N/N=C/c1ccccc1 12.4%
Cc1ccc(C(=O)Nc2nnc(CC(=O)N/N=C/c3ccc(O)c(O)c3)s2)cc1 19.4%
CCN(CC(=O)Nc1c(F)cccc1F)C(=O)/C=C/c1ccc(Br)s1 18.8%
Oc1ccc(-c2cn3c(n2)SCC3)cc1 28.9%
Cc1ccc(-c2cn3c(n2)SCC3)cc1 23.1%
Cc1ccc(C)c(S(=O)(=O)N2CCCCC2CCNC(=O)C(=O)NCc2cccnc2)c1 (stereo not given) 11.7%
CN(C)CCn1c(COc2ccccc2)nc2ccccc21 27.6%
COc1ccc(N2CCN(C(=S)NCc3ccc(C)cc3)CC2)cc1 5.85%
CCCCCC(=O)NC(NC(=S)Nc1ccc(S(N)(=O)=O)cc1)C(Cl)(Cl)Cl (stereo not given) 7.24%
O=C(Nc1cccc(-n2cnnn2)c1)c1cccs1 6.94%
O=C(Nc1cccc(N2CCCC2)c1)c1cccs1 7.12%
CN1CCCN(C(=O)CSc2ccccc2)CC1 27.3%
Cc1ccc(/C=C/C(=O)NCc2ccco2)o1 16.3%
O=C1C(=Cc2cccn2-c2ccc(O)cc2)C(=O)c2ccccc21 3.5%
O=C1NC(=S)N/C1=C/c1cccn1-c1ccc([N+](=O)[O-])cc1 5.15%
COc1ccc(N(CC(=O)Nc2ccc(C)cc2C)S(=O)(=O)c2c(C)n[nH]c2C)cc1 17.7%
O=C(COC(=O)c1n[nH]c2ccccc12)Nc1cccc(S(=O)(=O)N2CCOCC2)c1 7.02%
CCOc1ccc(S(=O)(=O)Nc2ccc(O)c(Sc3ncn[nH]3)c2)cc1 6.38%
CCOc1ccc(NS(=O)(=O)c2ccc3[nH]c(=O)oc3c2)cc1 1.63%
O=C(c1ccc(S(=O)(=O)Nc2ccc(F)cc2)cc1)N1CCN(c2ccccn2)CC1 10.4%
COc1cc(/C=C2\C(=O)N(c3ccc(S(N)(=O)=O)cc3)N=C2C)ccc1OC(=O)c1ccco1 32.1%
COc1cc(/C=C2/C(=O)NN(c3cccc(C)c3)C2=O)cc([N+](=O)[O-])c1O 12.9%
COc1cc(/C=C2/SC(=O)NC2=O)ccc1OC(=O)c1ccco1 15.8%
COc1cc(/C=C2\C(=O)NN(c3ccc(C)cc3)C2=O)cc([N+](=O)[O-])c1O 36.6%
COc1cc(/C=C2/C(=O)NN(c3ccc(Cl)cc3)C2=O)cc(Br)c1O 32.1%
COC(=O)c1ccc(N2NC(=O)/C(=C/c3ccc(OC)c(OC)c3)C2=O)cc1 23.8%
O=C(c1cccc2nc3ccccc3nc12)N1CCOCC1 13.7%
Cc1ccccc1N1C(=O)c2cccc([N+](=O)[O-])c2C1=O 18.8%
Cc1cccn2c(CNCCSc3nccn3C)c(C(=O)N3CCCCC3)nc12 14.5%
O=C(Nc1nncs1)Oc1ccccc1 14.9%
CCCCc1nc(SCC(=O)N2CCCC2)c2c(=O)n(C)c(=O)n(C)c2n1 8.36%
O=C(Nc1ccc(F)cc1)C1CCCO1 (stereo not given) 22.1%
O=C(NNC(=O)C1CC=CCC1)c1ccccc1O (stereo not given) -2.59%
O=C(Nc1nccs1)C1CC=CCC1 (stereo not given) 2.9%
O=C(Nc1ccc(F)cc1)c1ccc(NC(=O)C2CCCO2)cc1 (stereo not given) 1.01%
O=C(Nc1ccc(Oc2ccc(NC(=O)C3CCCO3)cc2)cc1)C1CCCO1 (stereo not given) 5.21%
O=C(Nc1cccc(O)c1)c1ccc(NC(=O)C2CCCO2)cc1 (stereo not given) 12.5%
COc1ccc(OC)c(CC(=O)NC(c2ccccc2)c2ccccc2)c1 5.47%
O=C(N=Nc1c(O)[nH]c2ccccc12)c1cc(-c2ccc(F)cc2)n[nH]1 7.92%
O=C(c1ccncc1)N1CCN(C(=O)c2ccco2)CC1 6.56%
O=S(Cc1cc(Oc2ccccc2)nc(-c2ccccc2)n1)c1ccccc1 (stereo not given) 16.4%
CN1CCN(c2ccc(CNC(=O)c3ccco3)cc2)CC1 9.25%
O=C(CCCN1C(=O)CSc2ncccc21)N1CCN(Cc2ccccc2)CC1 -0.33%
COc1cccc(N/C(SCc2ccccc2F)=C(/C#N)C(=O)NCc2cccs2)c1 2.65%
Cc1ccc2[nH]c(=O)c(CN(Cc3ccccc3)C(=S)NCCCN(C)C)cc2c1 2.51%
NC(=O)c1cc(N)ccc1N1CCCCC1 36%
NC(=O)c1cc(N)ccc1N1CCCC1 18.4%
